In PubChem BioAssay (NCI) one finds growth data, which are given here for 8 compounds.

SMILES strings stand for the structures. This is part of a sample that, as a whole, favours compounds with a hit. Of some 83,000 tested, about 20% had one in any assay.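 Each cell line was grown in a 96-well plate and treated with one concentration of compound for 48 hours. Values below 10 were considered active.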 Values without a mark were called inactive. Activity calls are given as the source filed them.

Test systems include HCT-15 colon; HT29 colon; SNB-75 CNS; SNB-19 CNS; U251 CNS; PC-3 prostate; SK-MEL-5 melanoma; UACC-62 melanoma; LOX IMVI melanoma; SK-MEL-28 melanoma; SK-MEL-2 melanoma; EKVX NSCLC; SN12C renal; TK-10 renal; ACHN renal; A498 renal; MOLT-4 leukemia; UO-31 renal; CAKI-1 renal; CCRF-CEM leukemia.
Assay in all cases: NCI-60 one-dose screen, 48 h (100 = growth as untreated, 0 = no growth, -100 = all killed)
Settings in all cases: 10 µM unless noted

As for `COc1cc(/C=C/C(=O)C(C(=O)/C=C/c2ccc(OC(=O)CCNc3nnc(C)s3)c(OC)c2)C(=O)CCNc2nnc(C)s2)ccc1OC(=O)CCNc1nnc(C)s1`, the growth with HCT-15 colon is -43.2% (active); in the assay on HT29 colon it was -69% (active); with SNB-75 CNS, -13.6% (active); in the assay on SNB-19 CNS, 32.7%; in the assay on U251 CNS, 11.1%; with PC-3 prostate it was -16.4% (active). Besides, the growth with SK-MEL-5 melanoma is -22.6% (active); in the assay on UACC-62 melanoma, -67.6% (active); in the assay on LOX IMVI melanoma, -68.7% (active); in the assay with SK-MEL-28 melanoma it was -15.6% (active); with SK-MEL-2 melanoma it was 13.2%; with EKVX NSCLC, 21.9%. The growth was -33.9% (active) with SN12C renal; 29.4% in the assay on TK-10 renal; -21.4% (active) with ACHN renal; 49.7% in the assay with A498 renal; -27.9% (active) in the assay on MOLT-4 leukemia.
`NC(=O)c1cc(Br)cc(Br)c1NS(=O)(=O)c1ccccc1`: the growth with HCT-15 colon was 100%; with HT29 colon, 110%; in the assay with SNB-75 CNS it was 68.2%; with SNB-19 CNS it was 105%; in the assay on U251 CNS, 108%; in the assay with PC-3 prostate, 89.2%. The growth with SK-MEL-5 melanoma was 98.2%; with UACC-62 melanoma it was 94.9%; in the assay with LOX IMVI melanoma, 99.4%; in the assay with SK-MEL-28 melanoma it was 110%; in the assay with SK-MEL-2 melanoma it was 110%; in the assay on SN12C renal it was 95.9%. The growth is 75% with UO-31 renal; 130% with TK-10 renal; 100% with ACHN renal; 89.8% in the assay on CAKI-1 renal; 96.1% with A498 renal; 91.8% with CCRF-CEM leukemia.
As for `Cc1cc(-c2ccccc2)cc(C)n1`, the growth was 105% in the assay with HCT-15 colon; 99% in the assay on HT29 colon; 86.1% with SNB-75 CNS; 99.4% with SNB-19 CNS; 103% with U251 CNS; 96.6% with PC-3 prostate. Moreover, the growth in the assay on SK-MEL-5 melanoma was 106%; in the assay with UACC-62 melanoma it was 103%; in the assay on LOX IMVI melanoma, 96.9%; in the assay on SK-MEL-28 melanoma it was 107%; with SK-MEL-2 melanoma it was 98.1%; with EKVX NSCLC it was 116%. Moreover, the growth was 78.6% in the assay with UO-31 renal; 103% with TK-10 renal; 106% in the assay on ACHN renal; 103% with CAKI-1 renal; 116% in the assay with A498 renal; 102% in the assay with CCRF-CEM leukemia. Besides, the growth in the assay on MOLT-4 leukemia is 100%.
As to `CCOc1cc(/C=C/C(=O)CC(=O)/C=C/c2ccc(OC(=O)CNc3nc4ccc(OC)cc4s3)c(OCC)c2)ccc1OC(=O)CNc1nc2ccc(OC)cc2s1`, the growth in the assay with HCT-15 colon was 43.4%; with HT29 colon, -50.8% (active); in the assay with SNB-75 CNS it was 34.1%; in the assay on SNB-19 CNS, 49%; with U251 CNS, 15.7%; in the assay on PC-3 prostate it was 35.3%. In addition, the growth in the assay with SK-MEL-5 melanoma was 30.1%; with UACC-62 melanoma it was 55.8%; in the assay with LOX IMVI melanoma, 6.98% (active); in the assay with SK-MEL-28 melanoma it was 39.5%; with SK-MEL-2 melanoma, 59.1%; in the assay on EKVX NSCLC, 41.7%. For the same compound, the growth was 59% in the assay with SN12C renal; 60.5% in the assay with TK-10 renal; 69.4% with ACHN renal; 75.9% in the assay with CAKI-1 renal; 4.63% (active) in the assay on CCRF-CEM leukemia; 4.13% (active) in the assay on MOLT-4 leukemia.
On to `CN(C)CCCN=c1cc2c(=O)n(CCCN(C)C)c(=O)c3c(NCCCN(C)C)cc4c(O)n(CCCN(C)C)c(=O)c1c4c3-2`, for which the growth with HCT-15 colon is 13.7%; in the assay on HT29 colon, -42.2% (active); in the assay on SNB-75 CNS, -66.9% (active); in the assay with SNB-19 CNS, 10.7%; in the assay on U251 CNS, 3.63% (active); in the assay with PC-3 prostate it was 12.1%. Further, the growth in the assay with SK-MEL-5 melanoma is -82.4% (active); with UACC-62 melanoma it was -49.3% (active); in the assay with LOX IMVI melanoma, -42.3% (active); with SK-MEL-28 melanoma it was -48.6% (active); with SK-MEL-2 melanoma, -9.31% (active); in the assay with EKVX NSCLC it was -18.4% (active). Moreover, the growth with UO-31 renal was -26.6% (active); in the assay on TK-10 renal, 7.45% (active); in the assay with ACHN renal, -41.6% (active); with A498 renal, -64.8% (active); in the assay with CCRF-CEM leukemia, 10.8%; with MOLT-4 leukemia it was 25.1%.
Take `[N-]=[N+]=NCc1cccc(/C(O)=C/C(=O)C(=O)O)c1`: the growth was 113% in the assay with HCT-15 colon; 83.9% in the assay on HT29 colon; 73.6% in the assay with SNB-75 CNS; 101% in the assay with SNB-19 CNS; 103% in the assay with U251 CNS; 97.3% in the assay on PC-3 prostate. Further, the growth was 106% with SK-MEL-5 melanoma; 92.4% with UACC-62 melanoma; 92.6% in the assay with LOX IMVI melanoma; 82.1% in the assay with SK-MEL-28 melanoma; 72.8% with SK-MEL-2 melanoma; 120% in the assay on EKVX NSCLC. The growth in the assay with SN12C renal is 90.4%; in the assay with TK-10 renal, 107%; with ACHN renal, 107%; in the assay with CAKI-1 renal, 131%; in the assay on A498 renal, 108%; in the assay on CCRF-CEM leukemia it was 75.2%. Moreover, in the assay on MOLT-4 leukemia, the growth was -100% (active).
In the case of `COc1cccc2c1C(=O)c1c(O)c3c(c(O)c1C2=O)C[C@@](O)(C(C)=O)C[C@@H]3O[C@H]1C[C@H](N)[C@H](O)[C@H](C)O1`, the growth in the assay on HCT-15 colon was 7.88% (active); with HT29 colon, -13.5% (active); with SNB-75 CNS, -91.4% (active); with SNB-19 CNS it was 2.11% (active); with U251 CNS, 0.281% (active); in the assay on PC-3 prostate it was -26.3% (active). In addition, the growth with SK-MEL-5 melanoma is -100% (active); with UACC-62 melanoma, -65.8% (active); in the assay on LOX IMVI melanoma, -35% (active); in the assay on SK-MEL-28 melanoma, -44.5% (active); with SK-MEL-2 melanoma, -82% (active); in the assay on EKVX NSCLC, -25% (active). Also, the growth in the assay with UO-31 renal was -64.7% (active); in the assay with ACHN renal it was -23.1% (active); in the assay on CAKI-1 renal, -29.4% (active); in the assay with A498 renal, -72.7% (active); in the assay on CCRF-CEM leukemia, -25.1% (active); in the assay with MOLT-4 leukemia it was -17.8% (active).
On to `O=C1C(=O)c2c(nc3ccc(Cl)cn23)-c2ccccc21`, for which the growth in the assay on HCT-15 colon was -100% (active); with HT29 colon, -84.8% (active); in the assay on SNB-75 CNS it was -87.7% (active); with SNB-19 CNS, -100% (active); in the assay with U251 CNS, -100% (active); in the assay on PC-3 prostate it was -86.6% (active). Also, the growth was -100% (active) with SK-MEL-5 melanoma; -100% (active) with UACC-62 melanoma; -100% (active) with LOX IMVI melanoma; -100% (active) with SK-MEL-28 melanoma; -90.2% (active) with SK-MEL-2 melanoma; -95.6% (active) in the assay with EKVX NSCLC. Also, the growth in the assay with SN12C renal is -100% (active); in the assay with TK-10 renal it was -86.3% (active); in the assay on ACHN renal, -100% (active); in the assay on CAKI-1 renal it was -95.4% (active); with A498 renal it was -100% (active); with CCRF-CEM leukemia, -49.6% (active). Moreover, the growth in the assay with MOLT-4 leukemia was -94.5% (active).
